Reference: PMC5540273 (PLoS ONE, 2017)

Tests used:
Details in all cases: concentration: 1 μM, replicates: in singlicate; n = 1
TNIK = system: TNIK
TNK1 = system: TNK1
TNK2 = system: TNK2
TNNI3K = system: TNNI3K
TRKA = system: T1, TRKA
T1 construct: gene NTRK1

TRKB = system: TRKB
TRKC = system: T2, TRKC
T2 construct: gene NTRK3

TRPM6 = system: TRPM6
TSSK1B = system: TSSK1B
TSSK3 = system: TSSK3
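Note: KINOMEscan kinase panel screen.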

Compound	%Inh (TNIK) [%]	%Inh (TNK1) [%]	%Inh (TNK2) [%]	%Inh (TNNI3K) [%]	%Inh (TRKA) [%]	%Inh (TRKB) [%]	%Inh (TRKC) [%]	%Inh (TRPM6) [%]	%Inh (TSSK1B) [%]	%Inh (TSSK3) [%]
Cc1cccc(-c2nc(C)cc(Nc3ccncc3)n2)n1 [GSK257997]	0	0	28	0	39	0	0	24	3	17
CCCc1ccc(S(=O)(=O)NC2CCN(c3ccnc(Nc4ccc(F)cc4)n3)C2)cc1 (stereo not drawn) [GSK1379715]	0	0	26	13	0	0	28	0	100	15
Cc1cc(NCC(c2ccccc2)c2ccccc2)nc(NCc2ccc(C(F)(F)F)cc2)n1 [GW497681]	0	0	0	0	0	14	7	0	0	4
Cc1cccc(-c2cc(Nc3ccncc3)c3ccccc3n2)n1 [GSK223675]	0	0	0	0	0	0	0	0	0	11
CS(=O)(=O)c1ccc(-c2nc3n(c2-c2ccncc2)CCC3)cc1 [SKF-105942]	0	0	42	19	0	0	0	0	100	6
COc1ccc(Nc2nccc(-c3cccc(NC(=O)c4cc5cc(F)ccc5[nH]4)c3)n2)cc1 [GSK1229782]	84	0	16	0	52	36	47	33	22	35
Cn1ccc2ncnc(Oc3ccc(NC(=O)Nc4ccccc4)cc3)c21	3	0	0	0	4	0	15	0	0	0
Cc1c(Cn2ccn3c(=O)cc(N4CCOCC4)nc23)cccc1C(F)(F)F [GSK2289044]	3	0	6	2	1	0	0	12	12	6
COc1cc2ncn(-c3cc(OCC4CCCO4)c(C(N)=O)s3)c2cc1OC (stereo not drawn) [GSK204607]	27	0	17	0	15	0	0	0	0	10
Cc1ccc(NC(=O)Nc2cc(C(C)(C)C)nn2-c2ccccc2)cc1 [GSK1014915]	0	0	15	21	0	28	26	24	2	14
Nc1nc(-c2nccs2)c(-c2ccnc3ccccc23)s1 [GW693542]	10	0	24	4	0	0	23	4	16	79
NC(=O)c1nnc2ccccc2c1N	3	0	0	5	74	20	10	24	5	11
Fc1cc(Cl)ccc1Nc1ccnc2cc(I)ccc12 [GW551191]	31	6	10	15	0	37	24	0	32	3
Cl.c1ccc(-c2n[nH]cc2-c2ccnc(-c3ccc(CN4CCOCC4)cc3)c2)nc1 [GW776245]	30	42	0	0	0	0	0	0	0	0
O=C(Nc1n[nH]c2nc(-c3nccs3)c(Br)cc12)C1CC1 [SB-742251]	0	0	16	4	59	62	66	0	0	15
COC(=O)c1c(-c2ccccc2)c2cc(C(=O)O)ccc2c(=O)n1Cc1ccccc1	0	0	0	0	0	0	11	0	0	0
COc1cccc(-c2cc(-c3c[nH]nc3-c3ccccn3)ccn2)c1 [GW680338]	71	0	0	9	38	0	11	0	0	11
Cc1cccc(-c2nc(Nc3cccc(C(N)=O)c3)c3ccccc3n2)n1 [GW876019]	2	5	15	0	0	0	0	0	10	0
